# Bioassay records from PubChem.
# Only a selection was taken, and hits are over-represented in it overall.
# N370S GC mod = inhibitors or activators of N370S glucocerebrosidase for Gaucher disease; N370S GC spleen homogenate, 4MU-glucoside fluorescence; Potency, µM (series often up to 59.4 µM), for inactives: top-dose activity change, negative = inhibition, hits mostly inhibitors; 0.092% of 330,000 active; AID 2101;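 note: potency is the fitted concentration of half-maximal effect; 0% = full enzyme activity and -100% = no enzyme basal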
# ClpP mod = qHTS Assay for Activators of ClpP. ATP-dependent Clp protease proteolytic subunit (Bacillus subtilis (strain 168)), P80244. purified B. subtilis ClpP, FRET peptide cleavage, 20 min. Potency, µM (highest dose often 57.5 µM), for the others: top-dose activity change, negative = active. 1.9% of 340,000 active. AID 651965, 2013; active = well fitted falling curve with a large enough effect; inconclusive = small, poorly fitted or top-dose-only effect; inactive = no such curve, though single readings can be large or run the other way; note: potency is the fitted concentration of half-maximal effect; the source files actives as falling curves though it sought activators and does not explain the sign; nearly all actives have a fitted effect of over 65% in size
#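 FRET quenching reversal measured ClpP activation: 10 microg/mL B. subtilis ClpP at pH 8 with the FRET-FV decapeptide, read at 430 nm after 320 nm excitation. The 20-min minus 0-min signal was scaled between DMSO/no-enzyme wells and ADEP (5.8 microM final).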
# Anesthetic bind = candidate novel general anesthetic via apoferritin binding | AID 485281 | Potency, µM (series often up to 77.5 µM), without a hit: at the top dose activity change, negative = displacement, most hits filed as inhibitors | 0.074% of 350,000 active | P02791 | apoferritin/1-aminoanthracene competitive binding, fluorescence; note: potency is the fitted concentration of half-maximal effect; % is set by controls: 0 for no effect and ±100 for the full control effect; nearly all actives have a fitted effect of over 20% in size
#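 Concentration-response curves derived by four-parameter Hill fitting of normalized fluorescence, where compounds displaced 1-AMA from 10 uM horse apoferritin following a brief 10 min room-temperature incubation; propofol titration acted as positive control.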
# CBFb RUNX1 block = blocks binding between human CBF-beta and RUNX1; AlphaScreen CBFb-His/RUNX1-biotin binding, biochemical; Q01196+Q13951; 230,000 tested, under 10 active; Potency, µM (series often up to 59.8 µM), for inactives: at the top dose activity, negative = inhibition, hits mostly inhibitors; note: % of control where 0% means no effect
# Target sequence (Q01196 whole entry, looked up): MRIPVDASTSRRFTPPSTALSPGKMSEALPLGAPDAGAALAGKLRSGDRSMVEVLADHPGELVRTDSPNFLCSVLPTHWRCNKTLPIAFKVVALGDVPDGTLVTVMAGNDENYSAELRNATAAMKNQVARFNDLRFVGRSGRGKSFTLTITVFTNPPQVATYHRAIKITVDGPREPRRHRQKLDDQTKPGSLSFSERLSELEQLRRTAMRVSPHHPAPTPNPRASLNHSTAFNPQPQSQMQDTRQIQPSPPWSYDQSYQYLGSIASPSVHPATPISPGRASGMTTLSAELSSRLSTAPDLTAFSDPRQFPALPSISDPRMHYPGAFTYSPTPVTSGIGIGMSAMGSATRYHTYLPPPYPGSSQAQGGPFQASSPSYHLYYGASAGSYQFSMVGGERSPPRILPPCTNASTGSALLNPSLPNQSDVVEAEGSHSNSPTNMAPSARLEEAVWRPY
# Target sequence (Q13951 whole entry, looked up): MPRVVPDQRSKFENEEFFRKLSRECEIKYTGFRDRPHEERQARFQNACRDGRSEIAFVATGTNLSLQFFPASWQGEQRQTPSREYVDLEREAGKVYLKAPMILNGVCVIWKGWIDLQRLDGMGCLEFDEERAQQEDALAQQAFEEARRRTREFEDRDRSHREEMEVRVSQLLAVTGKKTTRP
#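 Proteins preincubated together for 20 min at RT before compound addition; 15 min later, nickel and streptavidin beads were added and left 90 min prior to AlphaScreen measurement.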
# GRP78 ERSR act = inducers of ER stress response in human glioma cells. U87-MG GRP78 promoter luciferase reporter, 16 h. Potency, µM, for the others: at the top dose activation, hits mostly activators. 0.02% of 420,000 active. AID 602332; note: potency is the fitted concentration of half-maximal effect; series mostly up to about 76 µM; % of control where 0% means no effect; nearly all actives have a fitted effect of over 35% in size
#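 Stably transfected U87-MG human glioma cells carrying a GRP78-based luminescent sensor were seeded at 1000 cells/well, pin-dosed with compounds and incubated 16 h. Luciferase reagent was then added, and end-point luminescence was read after 10 min at room temperature.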
# Integrin act MD = activators of alpha7 integrin expression for muscular dystrophy; alpha7betagal myoblasts, beta-gal FDG fluorescence, 48 h; Potency, µM (top dose mostly 38.3 µM), for the others: top-dose activation, usual class: activators; 0.064% of 350,000 active;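 note: potency is the fitted concentration of half-maximal effect; 100% = response of the positive control SU9516; nearly all actives have a fitted effect of over 60% in size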
#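 Alpha7betagal+/- myoblasts (passage 13) were plated 16-24 hr, then exposed to compounds (1:260 dilution of DMSO stock) for 48 hours at 37C. After MPER lysis, β-galactosidase reporter activity was read as FDG fluorescence (ex 480/em 540) after 30 minutes.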
# * hit, by the source's call; ? = inconclusive; / = not tested or not shown; ! = not active in a repeat; [ ] = remark or other dose. Unless noted, calls come from the whole dose curve; as a rule, active = well fitted curve in the direction sought with a large enough effect; inconclusive = small, poorly fitted or top-dose-only effect, or another doubt; inactive = no such curve, though single readings can be large; an effect the other way counts as inactive or inconclusive.
SMILES,N370S GC mod,ClpP mod,Anesthetic bind,CBFb RUNX1 block,GRP78 ERSR act,Integrin act MD
Cc1ccc(-c2nc(C#N)c(NCCc3ccccn3)o2)cc1,1%,?,-16%,-4%,2%,-17%
Cc1ccc2cc(CNC(C)CO)c(N3CCC(O)CC3)nc2c1 (stereo not drawn),/,/,/,/,-6%,/
CCOC(=O)c1sc(Nc2nc3c(F)cccc3s2)cc1C,6%,8.9µM*,6%,-7%,1%,-3%
CCN1CCCC1CNC(=O)c1cc2c(-c3ccc(Cl)cc3)nn(C)c2s1 (stereo not drawn),-8%,4%,-18%,-3%,?,-51%
CN1C(=O)CC(C)(c2ccccc2)C1=O (stereo not drawn),/,/,/,/,-1%,/
Cc1cc(C)c(C#N)c(=N)o1,9%,2.8µM*,-4%,-6%,-2%,9%
O=S(=O)(Nc1nc2ccccc2nc1NCCN1CCOCC1)c1cccc(Cl)c1,?,-5%,-12%,4%,3%,5%
Cc1cc(C)c2nc(N(CCCN(C)C)C(=O)c3ccc(S(=O)(=O)N4CCCCCC4)cc3)sc2c1,16µM*,-2%,/,/,-10%,-55%
N=c1c(C(=O)NCc2ccc(F)cc2)cc2c(=O)n3ccccc3nc2n1Cc1cccnc1,10%,7.1µM*,102%,-6%,0%,23%
COC(=O)[C@@H]1CCCN1Cc1ccc2c(c1)CN(Cc1cccn1-c1ccccn1)CCO2,/,/,/,/,1%,/
O=C(NCC1Cc2cccc(-c3ccccn3)c2O1)c1cnn2cccnc12 (stereo not drawn),/,/,/,/,-3%,/
CCCCCn1c(=O)[nH]c2cc(C(=O)NCCN3CCC(C)CC3)ccc2c1=O,10%,-1%,-5%,/,1%,8%
COc1ccc2nc(-c3ccc(N(C)C)cc3)sc2c1,/,/,38%,/,/,/
CC(CNC(=O)Cn1c(-c2cccs2)cc2ccccc21)c1ccccc1 (stereo not drawn),/,16µM*,79%,/,-1%,/
CC(=O)O[C@H]1CC[C@@]2(C)C(=CCC3C2CC[C@]2(C)C(c4cccnc4)=CCC32)C1 (stereo partly drawn),/,/,/,/,-2%,/
CN(C)c1oc(-c2ccc(OCc3ccc(Cl)cc3)cc2)nc1C#N,4%,16µM*,-16%,9%,-2%,22%
N#CC1(NC(=O)Cn2ncc(Cl)c(Cl)c2=O)CCCCC1,0%,/,/,/,-15%,-18%
O=C(CSc1nnc2n1CCCN2)c1ccc(Cl)cc1,6%,14µM*,-15%,1%,2%,1%
O=c1/c(=C/c2ccco2)sc2n1CN(c1ccccc1)CN=2,/,25µM*,-15%,-4%,-1%,-7%
COc1cc(C=O)ccc1OCc1cccc(Br)c1,8%,25µM*,?,?,1%,29%
COc1cccc(CNc2nc3cc(-c4cccc(Cl)c4)sc3c(=O)n2C)c1,/,20µM*,/,/,0%,/
O=C(Cn1ncc2c3ccccc3n(Cc3ccccc3)c2c1=O)N1CCN(c2ncccn2)CC1,13%,32µM*,-5%,-16%,2%,-32%
COCCCNC(=O)c1oc2c(c1C)-c1nn(Cc3cccc(Cl)c3)cc1CC2,/,-25%,6%,/,-7%,/
Nc1ccccc1C(=O)Nc1cccc(C(=O)O)c1,7%,?,-7%,6%,-9%,23%
Cc1cc(C)n(-c2nc(NCC(C)O)c3c4c(sc3n2)CCCC4)n1 (stereo not drawn),10%,32µM*,?,-18%,1%,10%
SMILES,N370S GC mod,ClpP mod,Anesthetic bind,CBFb RUNX1 block,GRP78 ERSR act,Integrin act MD
Cc1occc1C(=O)NCCN1Cc2ccccc2OC(c2ccccc2F)C1 (stereo not drawn),/,/,/,/,-5%,/
COCc1cc(C)nc(NCCc2ccccc2)c1C#N,11%,3.5µM*,?,1%,3%,4%
COc1ccc2cc(C#N)c(SCC(=O)NNC(=O)Cc3ccccc3)nc2c1,4%,?,-18%,-1%,-8%,-41%
COc1cc2[nH]c(=O)n(CCC(=O)N3CCc4ccccc4C3)c(=O)c2cc1OC,14%,28µM*,-17%,-3%,0%,17%
CCN(Cc1cccc(S(=O)(=O)O)c1)c1ccc(C(=C2C=CC(=[N+](CC)Cc3cccc(S(=O)(=O)O)c3)C=C2)c2ccc(O)cc2S(=O)(=O)O)cc1,/,-3%,/,/,-10%,/
O=C(Cn1cnc2c(cnn2-c2ccccc2)c1=O)N1CCN(c2ccc(F)cc2)CC1,-3%,-2%,1%,2%,-3%,4%
Cc1ccc(-c2nnc(SCC(=O)CC(=O)Nc3ccccc3)n2C)cc1,1%,-2%,4%,21%,-4%,-3%
CCC1CCCN1Cn1cnc2c([nH]c3ccc(OC)cc32)c1=O (stereo not drawn),-5%,18µM*,1%,7%,-9%,8%
Cc1ccc(NC(=O)Cn2c(/C=C/c3ccccc3)nc3ccccc32)cc1C,0%,28µM*,-9%,7%,-7%,31%[7.66 µM]
CCC(=O)Nc1c(C#N)c2nc3ccccc3nc2n1C1CCCCC1,4%,-19%,4%,11%,-4%,-6%
CCOC(=O)c1cc(-c2cc3ccccc3o2)nc2c1c(=O)[nH]c(=O)n2CCOC,13%,7.1µM*,98%,3%,-3%,13%
CCOC(=O)CSc1nc2cc(OC)c(OC)cc2cc1C#N,/,32µM*,/,/,3%,/
N#Cc1nc(-c2ccccc2F)oc1NCCN1CCOCC1,5%,4%,-2%,2%,-4%,-12%
Cc1ccc(NC(=O)c2c([N+](=O)[O-])cnn2C)cc1C,-3%,0%,-21%,/,-3%,19%
Cc1ncc2c(c1CNC(=O)c1cncs1)CCN(C(=O)c1ccc(-c3ccccc3)cc1)C2,/,/,/,/,0%,/
Cc1ccc(CNC(=O)c2cn(C)c(=O)c3c2c2ccccc2n3C)o1,-4%,14µM*,-11%,-1%,-2%,8%
OC(COC(c1ccc(Cl)cc1)c1ccc(Cl)cc1)CN1CCc2ccccc2C1 (stereo not drawn),7.9µM*,/,-8%,21%,-5%,-64%
Cc1ccc(SCC(=O)Nc2ccc3oc(-c4ccc(F)cc4)nc3c2)cc1,/,3.5µM*,-5%,/,4%,/
CC1(C)CC(NC(=O)C(C)(C)Oc2ccc(Cl)cc2)CC(C)(C)N1,-1%,-2%,-9%,/,-4%,14%
CN1CCc2ccc3c4c2[C@]1(C)Cc1cccc(c1-4)OCO3,1%,/,3%,/,/,/
CC1=C(C(=O)Nc2ccc(Cl)cc2)C(c2ccccc2C)n2ncc(C(=O)Nc3ccc(C)cc3)c2N1 (stereo not drawn),/,32µM*,59%,/,-5%,/
Cc1cccc2nc(-c3ccccc3)nc(N3CCC(O)(c4ccc(Cl)cc4)CC3)c12,-26%,14µM*,-5%,24%,-8%,14%
COCCCn1c2nc3ccccc3nc2c2c(=O)n(CC3CCCO3)cnc21 (stereo not drawn),17%,13µM*,7%,5%,1%,4%
Cc1ccccc1C1(CC(=O)N2CCCC(C)C2)CC(=O)N(Cc2cccnc2)C1=O (stereo not drawn),/,/,/,/,0%,/
